CYP2C19 act: activators of human cytochrome P450 2C19; P33261; AID 1025; recombinant CYP2C19, luciferin-H EGE luminescence; stronger effect = higher value; 0 = fully inhibited enzyme, 1 = untreated enzyme; 96,000 tested, under 10 active; activation factor at 5 µM;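 active means activation factor of at least 2 at 5 µM in the primary screen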;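 further: 0 = wells with 2.5 mM tranylcypromine and 1 = vehicle-only wells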
CYP2C9 inh: inhibitors of human CYP2C9 | CYP2C9 Supersomes, luciferin-H conversion, luminescence | inhibition, % at 5 µM | hit rate 20% among 96,000;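 active means blocking of liver enzyme CYP2C9 beyond about 50% at 5 µM, limit read from the data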
Target sequence (P11712 whole entry, looked up): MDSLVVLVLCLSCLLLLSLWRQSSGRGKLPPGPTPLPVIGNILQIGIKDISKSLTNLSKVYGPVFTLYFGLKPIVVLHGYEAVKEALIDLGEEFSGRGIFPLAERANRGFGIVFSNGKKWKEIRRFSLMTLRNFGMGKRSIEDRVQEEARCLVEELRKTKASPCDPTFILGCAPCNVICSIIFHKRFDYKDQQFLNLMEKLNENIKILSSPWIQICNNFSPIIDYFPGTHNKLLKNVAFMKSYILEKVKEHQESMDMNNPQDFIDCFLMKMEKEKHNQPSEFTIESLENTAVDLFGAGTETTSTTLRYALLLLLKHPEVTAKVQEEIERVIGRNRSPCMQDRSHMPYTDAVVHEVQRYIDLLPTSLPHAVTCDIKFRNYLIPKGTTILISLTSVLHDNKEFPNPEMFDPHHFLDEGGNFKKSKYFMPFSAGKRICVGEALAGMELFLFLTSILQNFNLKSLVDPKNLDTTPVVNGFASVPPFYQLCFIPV
PTK2B oligo ant: Pyk2 (human) oligomerization antagonism; Q293 cells, Pyk2 FERM NanoBiT luminescence; stronger effect = lower value; z-score (the deposit names both 25 µM and 10 µM); hit rate 0.83% among 99,000; AID 1347419;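 active means Z-score of -3 or lower, scaled per plate to the spread of control and sample wells; inactive means z-score above -3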;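 further: negative z-score means lost luminescence so less FERM oligomerization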
CYP2C9 act: increases human cytochrome P450 2C9 activity; P11712; recombinant CYP2C9, luciferin-H conversion, luminescence; stronger effect = higher value; factor 1 = untreated enzyme, 0 = blocked; activation factor at 5 µM; hit rate 1.4% among 96,000; AID 1024;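 active means activation factor of 2 or more for CYP2C9 at a 5 µM dose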;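 further: 0 = sulfaphenazole-blocked wells and 1 = vehicle-only wells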
CYP2C19 inhib: human CYP2C19 inhibition | hit rate 21% among 96,000 | inhibition, % at 5 µM | CYP2C19 Supersomes, luciferin-H EGE luminescence, 30 min | P33261 | AID 778;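 active means CYP2C19 inhibition above a set limit at 5 µM in the primary screen, cut at about 50% in these data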;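 further: plate controls were negative control wells for no effect and 2.5 mM tranylcypromine positive control for full effect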
Numbers without * were called inactive; nt = no result given. Hits are enriched below; roughly 28% of the tested compounds scored in any of these assays.

SMILES	CYP2C19 act	CYP2C9 inh	PTK2B oligo ant	CYP2C9 act	CYP2C19 inhib
CCOc1ccc(CCNC(=O)C2CCN(c3nnc(-n4cccc4)s3)CC2)cc1OCC	0.6	82*	1.4	0.2	43
Cc1cc(C)n(C(=O)c2ccc(NC(=O)C3COc4ccccc4O3)cc2)n1 (stereo unspecified)	0.6	-67	0.43	1.7	45
COc1ccc(OC)c(N(CC(=O)Nc2ccccc2)S(C)(=O)=O)c1	0.3	33	-0.96	0.7	74*
O=C(NC1CCCCC1)N(CCN1CCCC1)Cc1cc2cc3c(cc2[nH]c1=O)OCCO3	0.9	6	0.45	0.9	5
Cc1ccc(Cl)cc1N1CCN(C(=O)CN2C(=O)c3cccc4cccc2c34)CC1	0.8	-103	-0.39	2*	22
COc1ccc(C(N)=O)cc1N	1	6	-0.15	0.9	-4
Cc1cc(C)c(S(=O)(=O)c2c(C)cccc2C)c(Cl)n1	0.3	43	0.35	0.6	75*
COc1ccc(NC(=O)N2CCc3ccccc32)cc1	0.4	22	-0.26	0.8	58*
CCC(C(=O)Nc1cc(C)on1)c1ccccc1 (stereo unspecified)	0.3	54*	0.37	0.5	65*
CC1=C(C(=O)Nc2ccc(C)cc2)C(c2ccc(C)o2)C2=C(CC(C)(C)CC2=O)N1 (stereo unspecified)	1	1	0.65	1	-4
CCOC(=O)CN1C(=O)C(C)(C)Oc2ccc(C(=O)Nc3ccccc3)cc21	0.9	50	-0.93	0.5	7
Cc1c(C(=O)N2CCCCC2)sc(NC(=O)C23CC4CC(CC(C4)C2)C3)c1C#N	nt	nt	-0.19	nt	nt
CCCCNC(=O)COc1ccccc1[N+](=O)[O-]	nt	nt	1.2	nt	nt
COc1ccc(Oc2c(-c3ccc(O)cc3O)n[nH]c2C)cc1	0	100*	-2.1	0	100*
Cc1oc(CC(C)C)cc1C(=O)Nc1cccc2ccccc12	1	-7	-1.3	1.1	3
CCc1cccc(NC(=O)CSCc2cc(=O)[nH][nH]2)c1	0.3	5	-0.41	0.9	75*
CCOc1cc(CNCCO)cc(Br)c1OCc1ccc(Cl)cc1Cl	0.6	-7	-0.59	1.1	38
CCOC(=O)Cc1c(C)c2ccc(N(CC)CC)cc2oc1=O	1	-112	0.84	2.1*	3
Cc1ccc(N(C)C(=O)N2CCN(c3ccccn3)CC2)cc1	0.8	53*	nt	0.5	21
CCC(CC)C(=O)Nc1cccc(/C(C)=N/NC(=O)c2c(Br)cnn2C)c1	1	13	-0.74	0.9	-4
Cc1cc(C(=O)CSc2n[nH]c(N)n2)c(C)n1-c1cc(F)ccc1F	0.2	54*	0.65	0.5	76*
O=S(=O)(NCc1ccco1)c1ccc(S(=O)(=O)N2CCCCC2)cc1	nt	nt	-0.07	nt	nt
Nc1ccccc1C(=O)Nc1cccc(C(=O)O)c1	0.4	14	-0.42	0.9	59*
CCCCC(=O)Nc1ccc(C(=O)NN2C(=O)c3ccccc3C2=O)cc1	0.9	29	0.49	0.7	6
c1ccc2c(c1)CCN(c1nc3cc4c(cc3s1)OCCO4)C2	0.9	11	-1.4	0.9	11
SMILES	CYP2C19 act	CYP2C9 inh	PTK2B oligo ant	CYP2C9 act	CYP2C19 inhib
O=C(CN(Cc1ccccc1F)S(=O)(=O)c1ccc(Cl)cc1)NCCCO	0.5	14	nt	0.9	54*
COc1ccccc1N1CCN(C(c2cc3ccc(C)cc3[nH]c2=O)c2nnnn2C2CCCC2)CC1 (stereo unspecified)	0.3	91*	1.6	0.1	72*
COc1cccc(C(=O)Nc2ccccc2C(=O)N2CCCC2)c1	0.5	-8	0.58	1.1	54*
CN1CCN(S(=O)(=O)c2ccc3c(c2)OCCO3)CC1	0.5	-22	0.2	1.2	46
COc1ccc(CN(C(=O)CSc2nnc(-c3ccccc3F)o2)c2ccc(F)cc2)cc1	0.4	76*	-1.8	0.2	62*
CCC(=O)Nc1nc(C)c(C(=O)N2CCCCC2)s1	0.9	4	0.01	1	12
O=C(CCCN1C(=O)c2ccccc2C1=O)Nc1nncs1	1	10	0.78	0.9	0
COC(=O)CCCC(=O)Nc1c(F)c(F)c(F)c(F)c1F	0.9	7	1.2	0.9	9
O=c1[nH]c2ccsc2c(=O)n1-c1ccc(F)c(Cl)c1	0.7	25	0.76	0.7	30
O=C(COc1cccc(NC(=O)c2cccc([N+](=O)[O-])c2)c1)c1ccc(Br)cc1	0.6	66*	-0.3	0.3	38
CC1CC(C)CN(CC(C)(C)NS(=O)(=O)c2ccc(Cl)cc2)C1 (stereo unspecified)	0.2	56*	-0.17	0.4	76*
